Drawing on PubChem BioAssay (NCI), this text covers growth for 40 molecules.

The panel holds about 83,000 compounds, 20% with a hit somewhere; the sample as a whole holds those more often.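 For each line, cells grew in 96-well plates with the test compound present at a single concentration for 48 hours.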 Active and inactive are the calls of the source.

For the assay, the system named is M14 melanoma. The assay can be described thus: NCI-60 one-dose screen, 48 h (100 = growth as untreated, 0 = no growth, -100 = all killed). The following applies: 10 µM unless noted. Here is the method:
Growth inhibition of the M14 human tumor cell line is measured as a screen for anti-cancer activity. Cells are grown in 96 well plates and exposed to the test compound for 48 hours. Compounds are tested at a single concentration, which is 10^-5 M for most compounds. The reported endpoint is percent growth (GI% or GIPRCNT), where numbers from 0 - 100% represent growth inhibition, and numbers from -100% - 0 represent cell death. For example, a value of 40 represents 60% growth inhibition. A value of 0 means no net growth occurred over the course of the experiment. A value of -40 indicates 40% of cells at the beginning of the experiment died by the end of the experiment. A value of -100 means all cells are dead at the end of the experiment.
NCI-60 Human Tumor Cell Lines Screen was performed using the standard one-dose NCI protocol, which is described in more detail at https://dtp.cancer.gov/discovery_development/nci-60/default.htm.
Compounds with GIPRCNT values below 10 were considered active. Activity score was based on GIPRCNT using the following formula: […]
Score is 0 for GIPRCNT values of 100 or above, 50 for GIPRCNT values of 0, and 100 for GIPRCNT values of -100.
For `N#C/C(=C(/O)CCCO)c1nc2ccccc2c(=O)[nH]1`, the growth is 105% (inactive). In the case of `CCCCCn1sc(=O)n(Cc2ccc(CNC(=O)OCc3ccc4cccc(O)c4n3)cc2)c1=O`, the growth is -64.7% (active). Turning to `c1cc2ccc3cc2cc1CNCCN1CCNCc2ccc4ccc(cc4c2)CNCCN(CCNC3)CCNCc2ccc3ccc(cc3c2)CNCC1`, the growth is 96.3% (inactive). Regarding `C=C(C)[C@@H]1CC[C@]2(C(=O)N3CCN(C)CC3)CC[C@]3(C)[C@H](CC[C@@H]4[C@@]5(C)C/C(=C/c6ccncc6)[C@H](O)C(C)(C)[C@@H]5CC[C@]43C)[C@@H]12`, the growth was -13.6% [100 µM] (active).

Take `O=[N+]([O-])c1cccc(N=NNc2cccc([N+](=O)[O-])c2)c1`: the growth is 102% (inactive). Regarding `CCC(C)[C@H](NC(=O)NC(=O)NC(=O)CI)C(=O)OC` (stereo not given in full), the growth was 71.2% (inactive). Then `O=C(N/N=C\c1cc(Cl)ccc1O)N/N=C/c1cc(Cl)ccc1O`, with 50.4% (inactive); and `CCOc1cc(NC(=O)c2ccccc2)c(OCC)cc1N`, with 116% (inactive). As for `C=CCCCCCCCCC(=O)OC(C)C`, the growth is 96.4% (inactive). Take `O=C(CCCSc1nc(-c2ccccc2)cc(-c2ccccc2)n1)NO`: the growth is 5.46% (active).

As for `Cn1cc(-c2noc(C(=O)c3cn(C)c4ncc(Br)cc34)n2)c2ccccc21`, the growth was 99.4% (inactive). For `Nc1ccc(Cl)c([N+](=O)[O-])c1` the value was 95.7% (inactive); for `COc1ccc(-c2cc(-c3ccccc3)nc(NCCNc3ccnc4cc(Cl)ccc34)n2)cc1`, -78.7% (active). Then `COc1ccc(NC(=O)Nc2ccc(-c3cccnc3)cc2N2CCC(CO)CC2)cc1`, with 63.3% (inactive); and `Cc1ccc(-c2cc(O)c(-c3ccc(C)cc3C)cc2O)c(C)c1`, with 66.8% (inactive). For `CC1(C(=O)O)CCC(N)(C(=O)O)C1(C)C` (stereo not given) the value was 110% (inactive); for `C#CCNC(=O)CC[C@@H](C)[C@H]1CC[C@H]2[C@@H]3CC[C@@H]4CC(=O)CC[C@]4(C)[C@H]3CC[C@]12C`, -22.4% [100 µM] (active); for `Cn1cc(-c2nnc(-c3cn(C)c4ncc(Br)cc34)s2)c2cc(Br)ccc21`, 97% (inactive). Consider `C=C(C)[C@@H]1CC[C@]2(COCCC#N)CC[C@]3(C)[C@H](CC[C@@H]4[C@@](C)(CCCNCCC#N)[C@H](C(=C)C)CC[C@]43C)[C@@H]12`, for which the growth was 32.4% [100 µM] (inactive). For `O=C(O)c1ccccc1C(F)(F)F` the value was 93.4% (inactive). `FC(F)(F)c1ccc2c(c1)Sc1ccccc1N2`: the growth is 98.3% (inactive).

Regarding `C=C(C)[C@@H]1CC[C@]2(C)[C@H](CC[C@@H]3[C@@H]([C@@](C)(O)CCC=C(C)C)CC[C@]32C)[C@@]1(C)CCC(=O)N1CCN(C)CC1`, the growth was -70.5% [100 µM] (active).

With `O=C(O)CC1CCCCC1c1ccccc1` (stereo not given), the growth is 97.2% (inactive). Then `COc1cc2c(O)n(CCCN3CCOCC3)c3c4cnc5cccc(c(=O)c3c2cc1OC)c54`, with 16.6% (inactive); and `CC(C)=CC/C=C(/C)[C@H]1CC[C@]2(C)[C@@H]1CC[C@@H]1[C@@]3(C)CCC(=O)NC(C)(C)[C@@H]3CC[C@]12C`, with 15.7% [100 µM] (inactive); and `Cn1c(=O)c(C#N)c(-c2ccco2)n2c(S(=O)(=O)Cc3ccccc3)nnc12`, with 57.6% (inactive). Then `C=C(C)[C@@H]1CC[C@]2(C)[C@H](CC=C3[C@@H]4[C@@H](C)[C@H](C)CC[C@]4(C(N)=O)CC[C@]32C)[C@@]1(C)CCC#N`, with -3.77% [100 µM] (active); and `CC1(C)C(=O)/C(=C\c2ccco2)C[C@]2(C)[C@H]3CC=C4[C@@H]5C[C@](C)(C(=O)O)CC[C@]5(C)CC[C@@]4(C)[C@]3(C)CC[C@@H]12`, with -43.4% [100 µM] (active); and `Cc1nc(Cl)c2c(n1)N(C)c1ccc(Cl)cc1C(C)C2` (stereo not given), with 86.9% (inactive). For `O=C(Nc1cccc2ccccc12)c1cc2ccccc2cc1O` the value was 32.2% (inactive); for `Cc1ccc(C2=C/C(=C/c3ccc(Br)cc3)C(=O)N2CCc2ccc(S(N)(=O)=O)cc2)cc1`, 97.5% (inactive).

Turning to `C=C(C)[C@@H]1CC[C@]2(C(=O)OC)CC[C@]3(C)[C@H](CC[C@@H]4[C@@]5(C)CC/C(=N\OCCC(=NCCC#N)NOCCC#N)C(C)(C)[C@@H]5CC[C@]43C)[C@@H]12`, the growth was 26.6% [100 µM] (inactive). Take `Nc1nc(Nc2ccccc2)c2ncn(Cc3ccc4c(c3)OCO4)c2n1`: the growth is 16.3% (inactive). For `O=C1Nc2ccccc2/C1=C/C(=O)c1ccc(N2CCCCC2)cc1` the value was 107% (inactive); for `Cn1cc(-c2noc(-c3cn(C)c4ncc(Br)cc34)n2)c2cc(Cl)ccc21`, 82.4% (inactive); for `O=c1c2c3c(sc2n2cnnc2n1Cc1ccccc1)CCCC3`, 164% (inactive). With `CCc1cccc(Cl)c1`, the growth is 101% (inactive). Then `O=C1NC(=O)C(Cc2ccccc2)(Cc2ccccc2)N1`, with 93.9% (inactive); and `COc1cc(NCc2ccccc2O)c2ncccc2c1`, with 94.4% (inactive).

Consider `Cc1ccc(N)c(O)c1`, for which the growth was 85.6% (inactive).
